Measurements: article PMC7822874, “Chemoprotective antimalarials identified through quantitative high-throughput screening of Plasmodium blood and liver stage parasites” (Scientific Reports, 2021)
Where two headings read alike, the source gives them in different places.

System: P. berghei-ANKA-GFP-LucCON liver stage parasites in HepG2-A16-CD81EGFP cells
Conditions: 48 h

SMILES | % viability (1 µM) | % viability (3 µM)
COc1ccc(OCCn2cc(C(=O)c3ccco3)c3ccccc32)cc1 [NCGC00101886] | 1.363 | 1.13
COc1cccc(OCCn2cc(C(=O)c3ccco3)c3ccccc32)c1 [MLS000050800] |  | 1.234
